Screening data deposited in PubChem by National Center for Advancing Translational Sciences (NCATS).
Shown are actives, neighbours in structure and some others; about 3.1% of the full set was active somewhere.
TRb SRC2 PPI = TRbeta-SRC2 interaction inhibition. P10828. TRbeta-SRC2 peptide binding, fluorescence polarization; receptor liganded with 1 µM T3. Potency, µM (highest dose often 106 µM), without a hit: top-dose activity change, negative = inhibition, actives largely listed as inhibitors. hit rate 0.065% among 280,000;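 also: plate controls were bound peptide for no effect and peptide without receptor for full effect; nearly all actives have a fitted effect of over 50% in size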
Target sequence (P10828 whole entry, looked up): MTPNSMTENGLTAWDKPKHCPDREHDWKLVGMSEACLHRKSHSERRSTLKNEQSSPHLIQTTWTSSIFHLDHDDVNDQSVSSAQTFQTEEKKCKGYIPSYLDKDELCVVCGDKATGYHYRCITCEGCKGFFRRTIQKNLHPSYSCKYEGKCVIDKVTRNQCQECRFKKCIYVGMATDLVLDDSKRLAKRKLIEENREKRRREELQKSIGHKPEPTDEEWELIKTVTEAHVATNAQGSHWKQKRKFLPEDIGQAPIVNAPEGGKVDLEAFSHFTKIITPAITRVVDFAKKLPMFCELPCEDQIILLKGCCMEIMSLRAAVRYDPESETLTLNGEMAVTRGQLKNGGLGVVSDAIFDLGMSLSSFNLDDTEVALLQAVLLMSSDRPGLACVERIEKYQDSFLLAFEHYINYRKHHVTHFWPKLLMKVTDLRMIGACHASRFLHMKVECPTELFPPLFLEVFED
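Binding of a 20-amino-acid Texas Red SRC2 peptide (20 nM) to TRb ligand-binding domain (0.6 uM) with agonist T3 at 1 uM was followed by fluorescence polarization after a 5 hr room-temperature incubation.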
TexasRed fluor = alters Texas Red total fluorescence, flagging assay interference. TRb/SRC2 Texas Red total fluorescence interference. Potency, µM (series often up to 106 µM), without a hit: at the highest dose fluorescence change, negative = quenching. hit rate 0.29% among 280,000. AID 1479; active = well fitted curve in either direction with a large enough effect; inconclusive = small, poorly fitted or top-dose-only effect
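Human TRb ligand-binding domain at 0.6 uM with 20 nM Texas Red SRC2 peptide in Tris buffer containing 1 uM T3 and 5% DMSO, incubated with compound 5 h at ambient temperature. Total fluorescence (555/632 nm) calculated as parallel + 2 × perpendicular.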
Tau FP inhib = blocks human tau fibril formation measured by polarization. P10636. K18 P301L tau heparin fibrillization, Alexa594 FP, 6 h. Potency, µM (top dose mostly 57.7 µM), for inactives: at the top dose activity, negative = inhibition, actives largely listed as inhibitors. hit rate 0.39% among 280,000; also: nearly all actives have a fitted effect of over 55% in size
Target sequence (P10636 561-689 P618L limits assumed): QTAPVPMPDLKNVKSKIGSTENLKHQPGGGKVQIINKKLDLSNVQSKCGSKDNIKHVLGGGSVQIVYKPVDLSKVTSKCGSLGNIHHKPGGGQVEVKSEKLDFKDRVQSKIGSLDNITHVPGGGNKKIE
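Heparin (20 uM) drove fibril formation of recombinant tau K18 P301L, 15 uM unlabeled with 0.24 uM Alexa 594 label, for 6 hr at 37 C in 100 mM sodium acetate pH 7. Fluorescence polarization (555/632 nm) read 1 hr after 30 uM ThT.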
Tau fluor counter = counter-screen for tau fibril formation inhibitors; tau K18 P301L Alexa594 fluorescence, heparin fibrillization; Potency, µM (doses to about 57.7 µM), for the others: at the highest dose activity change, negative = decrease; AID 1463; hit rate 0.93% among 280,000; also: nearly all actives have a fitted effect of over 55% in size
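Human tau K18 P301L (15 uM unlabeled, 0.24 uM Alexa 594-labeled) in 100 mM sodium acetate pH 7 with 20 uM heparin, 6 hr at 37 C. ThT 30 uM added, 1 hr ambient; Alexa 594 FP and total fluorescence read at 555/632 nm.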
Tau ThT inhib = tau fibrillization inhibition (ThT binding); P10636; recombinant tau K18 P301L (four-repeat tau fragment), heparin-induced fibrillization, ThT fluorescence; Potency, µM (top dose mostly 57.4 µM), inactives show top-dose activity, negative = inhibition, actives largely listed as inhibitors; hit rate 2.1% among 270,000; also: nearly all actives have a fitted effect of over 55% in size
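Recombinant human tau K18 fragment […] carrying P301L, 15 uM unlabeled plus 0.24 uM Alexa 594-labeled, was fibrillized with 20 uM heparin in 100 mM sodium acetate pH 7 for 6 hr at 37 C; 30 uM ThT fluorescence read after 1 hr.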
An asterisk follows results filed as active; ? = inconclusive; / = not tested or not shown; [ ] = another dose, or the depositor's remark. Unless noted, calls follow the shape of the dose curve; as a rule, active = well fitted curve in the direction sought with a large enough effect; inconclusive = small, poorly fitted or top-dose-only effect, or another doubt; inactive = no such curve, though single readings can be large; an effect the other way counts as inactive or inconclusive. Unless noted, % is scaled to controls: 0 for no effect and ±100 for the full control effect; potency is read from the fitted curve at half-maximal effect.

SMILES	TRb SRC2 PPI	TexasRed fluor	Tau FP inhib	Tau fluor counter	Tau ThT inhib
CCOc1ccc2[nH]c3c(N4CCc5ccccc5C4)ncnc3c2c1	0%	-5%	?	14µM*[quencher]	?
COc1ccc(NS(=O)(=O)c2cc([N+](=O)[O-])ccc2N/N=C\c2c(C)[nH]c3ccccc23)cc1	1%	0%	6%	3.2µM*[quencher]	2.5µM*
CN1/C(=C\C(=O)Nc2cccc(Cl)c2)C(C)(C)c2ccccc21	-5%	0%	8%	14µM*[quencher]	?
COC(=O)CN1C(=O)CSc2ccc(S(=O)(=O)Nc3ccccc3)cc21	-2%	-2%	0%	-9%	7%
c1ccc(-c2ccc(-c3ccccc3)cc2)cc1	5%[201 µM]	1%[201 µM]	/	/	/
CCCC(=O)OCCNc1cc(Sc2nc3ccccc3[nH]2)c2nonc2c1[N+](=O)[O-]	1%	2%	-2%	-28%	?
CSC(SC)=C(C#N)C(=O)c1ccccc1	-8%	-3%	14µM*	-19%	20µM*
COc1ccc(C)cc1NC(=O)Nc1cccc(OCc2cc(=O)n3ccc(C)cc3n2)c1	4%	-1%	2%	?	-12%
Nc1nc(N)c(N=Nc2ccc(C(=O)O)cc2)c(N)n1	-1%	-5%	4%	-10%	14µM*
CC1Cc2ccccc2N1S(=O)(=O)c1nnc(NC(=O)c2ccccc2Br)s1 (stereo unspecified)	-3%	4%	-3%	?	13µM*
Cl[Si](Cl)(c1ccccc1)c1ccccc1	0%[201 µM]	-1%[201 µM]	/	/	/
COc1ccc(N/N=C(\C=N\O)C(=O)c2ccc(OC)cc2)cc1	5%	-4%	16%	?	13µM*
Cc1cc(=O)oc2cc(NC(=O)[C@H](CCCCN)NC(=O)[C@H](CC3CCCCC3)NC(=O)OCC3c4ccccc4-c4ccccc43)ccc12	2%	-3%	/	/	/
O=C(Nc1nnc(S(=O)(=O)N2CCCC2)s1)c1ccccc1Cl	-5%	2%	10%	?	3.5µM*
Cc1nc(Nc2ccccc2)c2nc(-c3ccccc3)n(CCCN3CCCCC3C)c2n1 (stereo unspecified)	1%	-2%	-2%	-20%	-8%
O=C1CCCC(O)=C1N=Nc1c(Cl)cc(C(F)(F)F)cc1Cl	1.4µM*	28µM*[fluorescent]	-1%	-17%	?
CCOc1ccc(C2NC(=O)C(C#N)=C(S)N2c2ccc(C)cc2)cc1OC (stereo unspecified)	3%	-4%	?	-24%	32µM*
COc1ccc(C2NC(=O)N(C)C3=C2C(=O)N(c2ccccc2)C3)cc1 (stereo unspecified)	-7%	?	5%	-14%	-6%
CCC(=O)Nc1c(C#N)c2nc3ccccc3nc2n1C1CCCCC1	-4%	0%	7%	2%	-12%
O=C(N/N=C/C(Cl)=C/c1ccc([N+](=O)[O-])cc1)C(=O)Nc1cccc(C(=O)O)c1	-1%	-5%	-7%	?	3.5µM*
N#Cc1c(N)nc2c(c1-c1ccc3c(c1)OCO3)CCCCCC2	-20%	1%	-11%	-7%	-8%
O=C1NC(=O)/C(=C\c2ccc(Sc3ccc(Cl)cc3)o2)N1	0%	-4%	-2%	-13%	-15%
O=[N+]([O-])c1cc(Cl)ccc1N1CCCCC1	-6%	0%	-6%	-11%	-16%
CN(/C=C/c1c([N+](=O)[O-])c(=O)n(C)c(=O)n1C)c1ccccc1	-6%	-4%	10%[2.34 µM]	3%	5%
CC(=O)c1c(C(C)=O)c(C)n(-c2ccc(N)c(C)c2)c1C	22µM*	45µM*[fluorescent]	-1%	0%	-16%
SMILES	TRb SRC2 PPI	TexasRed fluor	Tau FP inhib	Tau fluor counter	Tau ThT inhib
CCc1ccc(C2NC(=O)c3[nH]nc(-c4cccc(OC)c4)c32)cc1 (stereo unspecified)	-1%	-2%	-4%	-15%	-5%
Cc1nnsc1C(=O)N/N=C/c1ccc2ccccc2c1O	1%	-1%	?	-20%	3.2µM*
COc1ccc2nc(N=Nc3ccc(O)c4ccccc34)sc2c1	1%	-8%	-15%	?	2.5µM*
Cc1cccc2c(N=Nc3ccc(S(=O)(=O)Nc4cccc(Cl)c4)cc3[N+](=O)[O-])c(O)[nH]c12	-4%	-4%	4%	5.6µM*[quencher]	?
C=CC[n+]1c(-c2ccc(Cl)cc2Cl)csc1Nc1ccc(NC(C)=O)cc1	5%	0%	?	25µM*[quencher]	?
O=C(OCCOCCOC(=O)c1ccccc1)c1ccccc1	10%[201 µM]	4%[201 µM]	/	/	/
O=C(Cn1cc(/C=N/NC(=O)c2ccccc2Br)c2ccccc21)Nc1ccc(F)cc1	-2%	0%	-7%	16µM*[quencher]	-14%
COc1ccc(-c2nc(S(=O)(=O)c3ccc(Cl)cc3)c(N3CCCCCC3)o2)cc1	-4%	-2%	-6%	?	?
Nc1ccc(-c2nc3cc(N)ccc3s2)cc1	-3%	-5%	-1%	?	14µM*
COc1cc(/C=N/N2C(=O)CSC2=S)cc(Br)c1O	?	?	?	?	13µM*
c1ccc(COc2ccc(Nc3ncnc4nc[nH]c34)cc2)cc1	1%	1%	18%	14µM*[quencher]	?
COc1ccc(S(=O)(=O)Nc2ccccc2OC)cc1NC(=O)c1cc2ccccc2oc1=O	-3%	0%	-3%	-19%	-7%
Cc1c(-n2c(SCC(N)=O)nc3ccccc3c2=O)c(=O)n(-c2ccccc2)n1C	-3%	0%	6%	0%	-1%
CCOc1ccccc1N1CSC2=C(C#N)C(c3c(OC)ccc4ccccc34)CC(=O)N2C1 (stereo unspecified)	?	-20%	10µM*	?	4µM*
O=C1OC2(c3cc(Br)c(O)c(Br)c3Oc3c2cc(Br)c(O)c3Br)c2c(Cl)c(Cl)c(Cl)c(Cl)c21	2.5µM*	?	/	/	/
O=C1SC(Cc2ccccc2)C(=O)N1c1ccccc1 (stereo unspecified)	-9%	-5%	1%	-6%	-8%
CCN(CCO)c1nc(SC)nc2c1sc1nc(-c3ccco3)c3c(c12)CCC3	-3%	-7%	?	?	25µM*
COc1ccc(Cn2c(O)cc(=O)[nH]c2=O)cc1	26%	9%	-15%	-13%	?
O=C(Nc1ccc(Cl)c(Cl)c1)Nc1nnc(CC2=CCCCC2)s1	2%	-1%	8.9µM*	?	11%
CN=c1scc(-c2ccccc2F)n1/N=C/c1ccc[nH]1	0%	-4%	8%	?	?
NC(Cc1ccccc1)C(O)(c1ccccc1)c1ccccc1 (stereo unspecified)	8%[53 µM]	0%[53 µM]	1%	0%	-3%
